High-throughput results (PubChem)
HT1080 IDH1KD tx: HT-1080 IDH1 knockdown cell toxicity (counter line). HT-1080 IDH1 knockdown viability, ATP luminescence, 48 h. Potency, µM (titrated, usually from 46.1 µM), actives largely listed as cytotoxic. 2% of 360,000 active. AID 686971
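Using the IDH1-knockdown HT-1080 line run in the same batch and compound series as the NT line, viability after 48 h at 37 °C was determined by CellTiter-Glo luminescence and expressed as % activity.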
IL1B secr inh: blocks inflammasome-driven IL-1 beta release; THP-1 LPS/ATP IL-1B secretion, AlphaLISA, 16 h; active compounds read low; activity change, % at 57.5 µM; 4.7% of 360,000 active; AID 743279; in the data active means activity change below about -50%; inconclusive means mostly about -30% to -49%
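THP-1 cells pretreated 1 hr with compounds (up to 57.5 uM final), then stimulated with LPS (250 ng/mL final) plus ATP (1.25 mM final); secreted IL-1B measured by AlphaLISA after 16 hr, decreased signal indicating inhibition.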
DT40 TDP1 no CPT: qHTS for Inhibitors of human tyrosyl-DNA phosphodiesterase 1 (TDP1): qHTS in cells in absence of CPT; AID 686978, 2013; Potency, µM (highest dose often 46.2 µM), most hits filed as inhibitors; DT40 Tdp1-/- hTDP1 cells, no CPT, ATP luminescence, 48 h; 15% of 420,000 active; further: nearly all actives have a fitted effect of over 55% in size
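Cells were dispensed at 400 per well, compounds added by pin tool, plates incubated ≥48 hr at 37 °C, then CellTiter-Glo added for 30 min at room temperature before luminescence reading. Line: DT40 Tdp1-/- complemented with hTDP1; camptothecin omitted.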
TDP1 cell CPT: growth inhibition of DT40 Tdp1-/-;hTDP1 cells with camptothecin (screen for TDP1 inhibitors); chicken DT40 Tdp1-/-;hTDP1 cells + 20 nM CPT, ATP luminescence, 48 h; Potency, µM (series often up to 46.2 µM), actives largely listed as inhibitors; 12% of 420,000 active; further: nearly all actives have a fitted effect of over 55% in size
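Cell growth measured by CellTiter-Glo luminescence after a minimum 48 h, 37 C compound exposure with 20 nM CPT in Tdp1-knockout DT40 cells stably expressing hTDP1, seeded 400/well; qHTS titration format.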
HT1080NT lethal: kills 2HG-producing HT-1080-NT fibrosarcoma cells | AID 686970 | HT-1080-NT fibrosarcoma viability, CellTiter-Glo ATP luminescence, 48 h | 1.6% of 360,000 active | Potency, µM (highest dose often 46.1 µM), actives largely listed as cytotoxic;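 further: NT is the 2HG producing partner of a matched IDH1 knockdown line; nearly all actives have a fitted effect of over 55% in size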
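HT-1080-NT fibrosarcoma cells (2HG-overproducing), 750 cells/well in RPMI with 5% FBS, dosed after 2 h and incubated 48 h at 37C. CellTiter-Glo luminescence normalized to DMSO and no-cell wells; concentration-response curves fitted and classed.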
A number is an active result; - = inactive; ? = inconclusive; . = no result shown; ! = not active in a repeat. Only some compounds are listed: those with a hit (about 19% of all), similar ones and a draw of the others. Unless noted, the call rests on the fitted dose curve; in most records, active means well fitted curve in the direction sought with a large enough effect; inconclusive means small, poorly fitted or top-dose-only effect, or another doubt; inactive means no such curve, though single readings can be large; an effect the other way counts as inactive or inconclusive.

SMILES | HT1080 IDH1KD tx | IL1B secr inh | DT40 TDP1 no CPT | TDP1 cell CPT | HT1080NT lethal
CN(CC(=O)Nc1sccc1C(N)=O)S(=O)(=O)c1ccc(Cl)cc1 | - | - | ? | ? | -
N#CC1=C(N)Oc2n[nH]c(-c3cccnc3)c2C1c1ccc([N+](=O)[O-])o1 (stereo not drawn) | ? | -97.1 | 2.91µM | 3.66µM | ?
O=C(CN(c1ccc(F)cc1)S(=O)(=O)c1ccccc1)NCCSC1CCCCC1 | ? | -59 | ? | ? | ?
CCOC(=O)c1cc(-c2cccnc2)nn1-c1ccccc1C | - | - | ? | ? | -
CSCCOC(=O)C1=C(C)Nc2ccc(C)cc2S1 | - | ? | 16µM | 21µM | -
Cc1cc(C)cc(Nc2ncc3c(n2)CC(c2ccco2)CC3=O)c1 (stereo not drawn) | - | - | ? | ? | -
O=C(COc1cccc(F)c1)Nc1nc(-c2cccnc2)cs1 | - | - | ? | ? | -
Cn1c(=O)[nH]c2cc(-c3noc(-c4ccc(F)cc4)n3)ccc21 | . | . | - | - | .
CC(=O)n1cc([C@@H]2C=C(C(=O)N3CCN(Cc4ccccc4)CC3)O[C@H](OCc3ccc(CO)cc3)C2)c2ccccc21 | - | ? | 8.2µM | 8.2µM | -
CCc1ccc(-c2nc(CS(=O)CC(=O)NCCCN3CCC(C)CC3)c(C)o2)cc1 (stereo not drawn) | ? | - | ? | ? | ?
Cc1cc(NC(=O)C2CC(=O)N(c3cccc(Cl)c3)C2)no1 (stereo not drawn) | - | - | - | - | -
COc1cccc(COC(=O)c2ccc(-c3nnn(Cc4cccc(OC)c4)n3)cc2)c1 | . | . | - | - | .
COc1ccccc1Cc1c(-c2ccc(OC)c(OC)c2)nc2ccc(Cl)cn12 | ? | - | ? | ? | ?
Cc1nc(Nc2ccccc2)c2oc3ccc(Cl)cc3c2n1 | ? | - | 23µM | ? | ?
Cc1cc(N2CCOCC2)nc(SCC(=O)c2ccc(Cl)cc2)n1 | - | - | ? | 16.4µM | -
CC(=O)c1ccc2c3c(ccc([N+](=O)[O-])c13)CC2 | - | - | - | - | -
COc1ccc(C(=O)NNC(=S)NC(=O)/C=C/c2cccs2)cc1 | ? | - | ? | ? | -
O=S(=O)(NCCCCCCc1ccccc1)c1cccc2c(Cl)cccc12 | . | . | ? | 21.1µM | .
CC(NC(=S)Nc1ccc(F)cc1)c1ccccc1 (stereo not drawn) | - | - | ? | - | -
Cc1cc2[nH]c3c4ccccc4nc(C)c3c2cc1C | ? | -112.4 | 2.59µM | 3.66µM | 14.6µM
CSCC[C@H](NC(=O)Nc1ccc(S(N)(=O)=O)cc1)C(=O)O | - | - | - | - | -
Nc1nc(=O)n(C2OC(CO)C(O)C2O)cc1Cl (stereo not drawn) | . | . | 5.17µM | ? | .
COc1cccc(Nc2ncc3nc(C)c(=O)n(C)c3n2)c1 | . | . | - | ? | .
Cc1cccc(-c2nnc3sc(-c4ccccc4)nn23)c1 | - | - | 13µM | 20µM | -
COc1cc(/C=C2\CC/C(=C\c3ccc(OCCO)c(OC)c3)C2=O)ccc1OCCO | - | -77 | 23µM | ? | -
SMILES | HT1080 IDH1KD tx | IL1B secr inh | DT40 TDP1 no CPT | TDP1 cell CPT | HT1080NT lethal
CCN1C(=O)[C@H]2[C@@H](c3ccc(-c4ccccc4)c(OC)c3)N[C@@](Cc3ccccc3)(C(=O)OC)[C@H]2C1=O | - | - | - | - | -
CCN(CC)S(=O)(=O)c1cccc(-c2nnc(SCC(N)=O)n2N)c1 | - | - | - | - | -
COc1ccccc1CCNC(=O)c1cnn2c(C(F)F)cc(C)nc12 | - | - | 23µM | 21µM | -
Cc1ccc(C2CC(c3cccs3)=NN2S(=O)(=O)c2ccc(C)cc2)cc1 (stereo not drawn) | - | - | 23µM | 21µM | -
CCC(C)(C)n1nnnc1C(c1ccc2ncccc2c1)N1CCCCCC1 (stereo not drawn) | - | - | ? | 11µM | -
Cc1ccc(OCC(=O)Nc2ccccc2N2CCOCC2)c(C)c1 | - | - | ? | 18µM | -
CCOC(=O)CSc1nsc(SCC(=O)OCC)c1C#N | - | ? | - | - | -
CCOc1ccc(NC(=O)CSc2nccn2C2CCCC2)cc1 | . | . | ? | - | .
CC1=C(C(=O)OC2CCCC2)C(c2ccc(C)o2)C2=C(CC(c3cccs3)CC2=O)N1 (stereo not drawn) | ? | - | 16µM | ? | ?
